Test results as given in PubChem BioAssay.
Calls of active or inactive are those of the source. Unless noted, the rule behind the calls is not given here.

Key:
[1] = anti-His antibody binders, primary screen, artefact control for SMM control protein annotation, biochemical, small-molecule microarray, 635 nm fluorescence (AID 1128); conditions: anti-His Alexa647 antibody binding, higher = more signal;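 note: score merges feature fluorescence with signal-to-noise for each printed compound spot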
[2] = system: Human papillomavirus type 1a E7 protein (residues 1-88); test: HPV1a E7 small-molecule binders, primary screen, biochemical, small-molecule microarray, residues 1-88, 635 nm (AID 1129); conditions: small-molecule microarray binding, fluorescence 635 nm; higher = more signal
[3] = target: Focal adhesion kinase 1 (Homo sapiens) (UniProt Q05397); test: small-molecule microarray binders of FAK, primary screen, biochemical, 635/667 nm fluorescence, BSA, DTT (AID 1130); conditions: PTK2 binding, 635 nm fluorescence, higher = more signal;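 note: composite of spot emission at 667 nm and signal to noise over triplicate slides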
[4] = system: Fibrinogen (Alexa647-labelled); test: fibrinogen binders on compound microarrays, profiling panel, artefact control for SMM control-protein annotation, biochemical, small-molecule microarray, 635/667 nm fluorescence (AID 1131); conditions: fibrinogen-A647 binding fluorescence, higher = more signal;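 note: z-score merges 667 nm fluorescence with per-spot signal-to-noise over triplicate slides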
[5] = target: Follistatin (Homo sapiens) (UniProt P19883); test: follistatin binders on small-molecule microarrays, primary screen, biochemical, small-molecule microarray, 635/667 nm fluorescence (AID 1132); conditions: FST binding, 635 nm fluorescence, higher = more signal
[6] = target: Fibroblast growth factor 2 (Homo sapiens) (UniProt P09038); test: FGF2 binders on small-molecule microarrays, primary screen, biochemical, small-molecule microarray, 635/667 nm fluorescence (AID 1133); conditions: small-molecule microarray binding, FGF2, fluorescence 635/667; higher = more signal
[7] = mitochondrial membrane potential change in A549 cells, profiling panel, cell-based, JC-1 fluorescence, basal, 24 h, 100 nL (AID 1138); conditions: higher = more signal;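 note: A549 lung adenocarcinoma cells under basal conditions with no added stimulus; test concentration not given here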
Lefty1 = Lefty1 binders on small-molecule microarrays, primary screen, biochemical, small-molecule microarray, 635/667 nm fluorescence (AID 1139); conditions: small-molecule microarray binding, fluorescence 635/667; higher = more signal
[8] = system: wheat germ agglutinin (Triticum aestivum), Alexa647-labelled; test: wheat germ agglutinin binders on compound microarrays, profiling panel, artefact control for SMM control-protein annotation, biochemical, small-molecule microarray, 635/667 nm fluorescence (AID 1140); conditions: WGA-A647 binding, 635 nm fluorescence, higher = more signal;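 note: score merges 667 nm feature emission with signal to noise over triplicate slides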
[9] = target: Luciferin 4-monooxygenase (Photinus pyralis) (UniProt P08659); test: firefly luciferase enzyme inhibitors, primary screen, biochemical, luminescence, purified enzyme, 2006 set (AID 1141); conditions: SteadyGlo luminescence, 30 min, higher = more signal, called active from +8 up or from −8 down;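 note: cell-free assay with purified firefly luciferase at 100 ng per well in PBS; test concentration not given here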
[10] = system: Wnt5a (protein binding on small-molecule microarray); test: Wnt5a binders on small-molecule microarray, primary screen, biophysical, 635/667 nm fluorescence (AID 1142); conditions: 635 nm fluorescence, higher = more signal;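 note: fluorescence read at 667 nm with signal to noise per printed feature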
[11] = cell viability in Huh7 cells, primary screen, cytotoxicity control for HCV replication inhibitor project, CellTiter-Glo luminescence, basal, 48 h (AID 1143); conditions: Huh7 HCV replicon, higher = more signal, called active from +8 up or from −8 down;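 note: Huh7 hepatoma cells carrying a hepatitis C replication reporter with no stimulus; test concentration not given here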
[12] = P. aeruginosa biofilm formation inhibitors, primary screen, PAO1 strain, BacTiter-Glo luminescence, LB-PBS (AID 1144); conditions: 12 h, higher = more signal
[13] = CREB reporter modulators without forskolin, primary screen, cell-based, PC12, CRE-LacZ reporter, unstimulated (AID 1145); conditions: no forskolin, luminescence, 4.5 h, higher = more signal, called active from +8 up or from −8 down
[14] = CREB reporter modulators under forskolin, primary screen, cell-based, PC12, CRE-LacZ reporter, forskolin-stimulated (AID 1146); conditions: luminescence, 4.5 h, higher = more signal, called active from +8 up or from −8 down;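 note: PC12 cells with 6xCRE LacZ reporter stimulated by forskolin 10 µM; beta-galactosidase reporter signal reflecting CREB driven transcription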
[15] = target: Streptavidin (Streptomyces avidinii) (UniProt P22629); test: streptavidin binders on small-molecule microarray, primary screen, artefact control for SMM compound annotation, biophysical, 635/667 nm fluorescence (AID 1147); conditions: streptavidin binding, higher = more signal;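 note: signal reflects streptavidin binding to arrayed compounds as a control protein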
[16] = small-molecule binders of probe aInhba, primary screen, biochemical, small-molecule microarray, 635/667 nm fluorescence (AID 1148); conditions: higher = more signal;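 note: score merges 667nm spot fluorescence with signal-to-noise for antibody binding to printed compounds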
Torsin-1A (Homo sapiens) [17] = target: Torsin-1A (Homo sapiens) (UniProt O14656); test: torsin A binders from cell lysate, primary screen, small-molecule microarray, wild-type, 635/667 nm (AID 1149); conditions: COS7 hTOR1A-WT lysate, 635 nm fluorescence, higher = more signal
Torsin-1A (Homo sapiens) [18] = target: Torsin-1A (Homo sapiens) (UniProt O14656); test: small-molecule binders of mutant TOR1A in lysate, primary screen, cell lysate, small-molecule microarray, COS7 lysate, 635/667 nm fluorescence (AID 1150); conditions: COS7 hTOR1A mutant lysate, 635 nm fluorescence, higher = more signal;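 note: score pools 667 nm emission and signal to noise measuring lysate protein binding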
[19] = system: Sonic hedgehog protein (Shh); test: small-molecule binders of Shh protein, primary screen, biochemical, small-molecule microarray, 635/667 nm fluorescence (AID 1151); conditions: small-molecule microarray binding, 635 nm fluorescence; higher = more signal;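 note: Shh protein binding to compounds spotted on small-molecule microarray slides; score combines spot fluorescence intensity with signal-to-noise across triplicate slides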

Chain of Follistatin (Homo sapiens) (P19883 whole entry, looked up): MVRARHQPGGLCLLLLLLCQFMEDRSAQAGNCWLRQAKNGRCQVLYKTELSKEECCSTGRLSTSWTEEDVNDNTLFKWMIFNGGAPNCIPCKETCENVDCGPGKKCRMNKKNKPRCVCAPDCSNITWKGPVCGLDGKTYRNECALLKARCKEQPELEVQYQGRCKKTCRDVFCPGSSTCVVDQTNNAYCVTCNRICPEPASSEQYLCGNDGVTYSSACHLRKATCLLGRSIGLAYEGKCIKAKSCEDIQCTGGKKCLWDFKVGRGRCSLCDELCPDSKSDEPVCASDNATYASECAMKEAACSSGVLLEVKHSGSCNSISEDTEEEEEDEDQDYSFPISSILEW
Chain of Streptavidin (Streptomyces avidinii) (P22629 whole entry, looked up): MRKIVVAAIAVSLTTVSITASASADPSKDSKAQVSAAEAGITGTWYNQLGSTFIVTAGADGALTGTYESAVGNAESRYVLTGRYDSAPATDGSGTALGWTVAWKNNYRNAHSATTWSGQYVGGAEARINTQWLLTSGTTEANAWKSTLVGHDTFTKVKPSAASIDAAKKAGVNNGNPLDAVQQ
Chain of Fibroblast growth factor 2 (Homo sapiens) (P09038 whole entry, looked up): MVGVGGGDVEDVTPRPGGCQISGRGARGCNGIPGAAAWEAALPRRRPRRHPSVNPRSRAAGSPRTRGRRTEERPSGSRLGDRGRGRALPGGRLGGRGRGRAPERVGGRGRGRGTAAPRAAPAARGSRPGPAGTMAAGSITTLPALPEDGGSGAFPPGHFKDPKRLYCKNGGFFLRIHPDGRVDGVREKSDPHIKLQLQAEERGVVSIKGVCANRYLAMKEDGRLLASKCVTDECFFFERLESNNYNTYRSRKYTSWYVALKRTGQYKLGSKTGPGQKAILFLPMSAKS
Chain of Focal adhesion kinase 1 (Homo sapiens) (Q05397 whole entry, looked up): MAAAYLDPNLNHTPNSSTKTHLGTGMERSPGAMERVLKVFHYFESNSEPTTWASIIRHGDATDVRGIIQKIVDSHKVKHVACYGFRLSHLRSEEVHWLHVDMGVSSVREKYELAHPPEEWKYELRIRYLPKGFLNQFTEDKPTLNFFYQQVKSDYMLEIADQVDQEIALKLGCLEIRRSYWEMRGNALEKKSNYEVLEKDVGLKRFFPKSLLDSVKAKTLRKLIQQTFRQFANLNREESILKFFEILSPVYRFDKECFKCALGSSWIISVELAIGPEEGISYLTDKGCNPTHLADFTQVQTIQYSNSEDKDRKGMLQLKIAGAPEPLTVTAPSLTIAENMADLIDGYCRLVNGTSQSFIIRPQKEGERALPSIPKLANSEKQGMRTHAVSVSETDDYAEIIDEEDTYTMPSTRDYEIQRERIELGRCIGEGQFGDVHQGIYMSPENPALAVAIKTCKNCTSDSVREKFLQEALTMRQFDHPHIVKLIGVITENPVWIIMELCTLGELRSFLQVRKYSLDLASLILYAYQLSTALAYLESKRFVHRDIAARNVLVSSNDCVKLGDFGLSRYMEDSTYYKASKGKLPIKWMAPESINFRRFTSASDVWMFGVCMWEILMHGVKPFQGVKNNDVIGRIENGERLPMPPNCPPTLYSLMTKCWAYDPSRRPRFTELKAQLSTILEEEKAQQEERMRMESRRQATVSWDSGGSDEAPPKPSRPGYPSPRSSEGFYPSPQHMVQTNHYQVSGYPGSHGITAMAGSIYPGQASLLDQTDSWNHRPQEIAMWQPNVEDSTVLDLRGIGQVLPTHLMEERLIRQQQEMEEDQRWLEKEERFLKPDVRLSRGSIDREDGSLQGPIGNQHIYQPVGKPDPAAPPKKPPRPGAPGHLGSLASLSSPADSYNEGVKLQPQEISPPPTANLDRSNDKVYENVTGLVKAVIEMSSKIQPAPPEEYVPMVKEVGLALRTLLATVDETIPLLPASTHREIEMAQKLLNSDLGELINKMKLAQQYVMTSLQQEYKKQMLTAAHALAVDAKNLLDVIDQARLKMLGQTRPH
Chain of Torsin-1A (Homo sapiens) (O14656 whole entry, looked up): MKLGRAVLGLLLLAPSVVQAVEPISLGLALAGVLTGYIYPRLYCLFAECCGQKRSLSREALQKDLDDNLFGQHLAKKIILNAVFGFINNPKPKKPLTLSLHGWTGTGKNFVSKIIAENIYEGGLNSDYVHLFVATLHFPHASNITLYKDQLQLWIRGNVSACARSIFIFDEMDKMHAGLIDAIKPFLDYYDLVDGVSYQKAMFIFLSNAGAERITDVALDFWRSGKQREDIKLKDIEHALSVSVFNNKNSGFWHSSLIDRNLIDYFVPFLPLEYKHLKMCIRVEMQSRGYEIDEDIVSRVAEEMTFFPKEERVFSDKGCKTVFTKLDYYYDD
Chain of Luciferin 4-monooxygenase (Photinus pyralis) (P08659 whole entry, looked up): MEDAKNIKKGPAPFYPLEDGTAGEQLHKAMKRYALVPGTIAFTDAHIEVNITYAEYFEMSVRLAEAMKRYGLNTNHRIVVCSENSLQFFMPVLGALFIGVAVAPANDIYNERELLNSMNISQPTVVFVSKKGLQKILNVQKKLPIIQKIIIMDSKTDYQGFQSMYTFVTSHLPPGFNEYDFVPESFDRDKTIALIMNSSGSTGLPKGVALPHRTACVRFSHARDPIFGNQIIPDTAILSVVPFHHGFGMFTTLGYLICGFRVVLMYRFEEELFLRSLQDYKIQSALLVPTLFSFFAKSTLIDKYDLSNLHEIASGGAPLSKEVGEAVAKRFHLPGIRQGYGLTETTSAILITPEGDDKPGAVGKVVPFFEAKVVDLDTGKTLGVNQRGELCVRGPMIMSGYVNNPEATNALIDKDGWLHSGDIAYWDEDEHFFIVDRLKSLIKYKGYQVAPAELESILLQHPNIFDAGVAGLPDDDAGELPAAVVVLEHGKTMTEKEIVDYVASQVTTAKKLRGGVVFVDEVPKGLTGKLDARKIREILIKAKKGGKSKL

SMILES | composite z-score [1] | composite z-score [2] | composite z-score [3] | composite z-score [4] | composite z-score [5] | composite z-score [6] | z-score [7] | composite z-score (Lefty1) | composite z-score [8] | z-score [9] | composite z-score [10] | z-score [11] | z-score [12] | z-score [13] | z-score [14] | composite z-score [15] | composite z-score [16] | composite z-score (Torsin-1A (Homo sapiens) [17]) | composite z-score (Torsin-1A (Homo sapiens) [18]) | composite z-score [19]
COc1ccc(NN2C(C(O)c3ccco3)C=CC3C(=O)N(C4CCCCC4)C(=O)C32)cc1 (stereo not given) | 1.04 | 1.22 | 0.653 | 0.936 | 1.25 | 0.484 | 0.265 | 0.655 | 1.19 | -0.358 (inactive) | 0.495 | -0.829 (inactive) | -0.522 (inactive) | 0.323 (inactive) | 0.565 (inactive) | 0.965 | 0.0471 | 0.95 | 1.1 | 1.28
C=CCNC(=O)[C@@H]1[C@H]2C(=O)O[C@H](c3ccccc3)[C@H](c3ccccc3)N2[C@H](c2ccc(OCCO)cc2)[C@@]12C(=O)N(C(=O)OCCOC)c1ccc(C#CC3=CCCCC3)cc12 | 0.864 | 1.23 | 0.677 | 0.871 | 1.31 | 0.985 | -1.03 | 1.05 | 0.522 | -1.25 (inactive) | 0.335 | -2.81 (inactive) | 0.576 (inactive) | 0.2 (inactive) | 0.886 (inactive) | 0.902 | 0.104 | 0.694 | 0.823 | 1.46
CN(C)CCCCNC(=O)[C@H]1C[C@H]2C(=O)N[C@@H](CCCCN(C)C)C(=O)N2[C@H]1c1cccc(OCCO)c1 | 1.1 | 0.603 | 0.29 | 0.877 | 1.3 | 1.23 | -0.0557 | 1.64 | 1.02 | 0.709 (inactive) | 0.83 | 0.441 (inactive) | 0.251 (inactive) | -1.07 (inactive) | -0.535 (inactive) | 0.329 | -0.305 | 0.68 | 0.86 | 2.08
CN(C)CCCNC(=O)[C@@H]1c2ccccc2C(=O)N(Cc2ccc(OC(F)(F)F)cc2)[C@H]1c1ccc(CO)cc1 | 0.21 | 0.701 | 0.0807 | 0.18 | 1.18 | -0.22 | 0.311 | 0.9 | -0.374 | 1.15 (inactive) | 0.0246 | -1.35 (inactive) | -1.42 (inactive) | -0.114 (inactive) | 0.77 (inactive) | 0.121 | -0.128 | -0.116 | 0.151 | 2.18
C[C@]1(C(=O)NCCN2CCOCC2)c2ccccc2C(=O)N(Cc2ccc(OC(F)(F)F)cc2)[C@H]1c1ccc(CO)cc1 | 2.24 | 0.634 | -0.108 | 0.915 | 0.536 | -0.38 | 1.68 | -0.355 | 0.55 | -0.0852 (inactive) | -0.333 | -0.653 (inactive) | -0.67 (inactive) | -0.412 (inactive) | -0.51 (inactive) | -0.152 | -0.101 | 0.816 | 0.853 | -0.704
NC(=O)N1C(=O)C2C(C1=O)C1C=C(CCCO)C2C(c2cccs2)N1Cc1cc2c(cc1Br)OCO2 (stereo not given) | 2.23 | -0.212 | 1.67 | 0.87 | 0.192 | -0.681 | 0.707 | 0.574 | 0.851 | -0.062 (inactive) | -0.25 | -0.477 (inactive) | -0.584 (inactive) | 0.424 (inactive) | -0.298 (inactive) | 1.13 | -0.0983 | -0.164 | 0.279 | 0.0313
COc1ccc([Si](C)(C)[C@H]2[C@H](CC(=O)N3Cc4ccccc4C[C@H]3CO)O[C@@]3(C(=O)N(Cc4cccc(N5CCCCC5=O)c4)c4ccccc43)[C@@H]2C)cc1 | 1.57 | 0.307 | 0.566 | 0.378 | 1.3 | 1.58 | 0.925 | 1.53 | 0.292 | -0.0418 (inactive) | 0.329 | -3.48 (inactive) | -0.185 (inactive) | 2.21 (inactive) | 0.114 (inactive) | -0.0717 | 0.0422 | 0.849 | 0.431 | 2.15
CN1C2C=C(CCCO)C(C3C(=O)N(C(N)=O)C(=O)C32)C1c1cccs1 (stereo not given) | 0.738 | 0.151 | -0.111 | -0.451 | 0.044 | -0.22 | -0.405 | 0.38 | -0.303 | -0.655 (inactive) | 2.03 | 0.148 (inactive) | 0.628 (inactive) | -1.09 (inactive) | -0.23 (inactive) | 0.0783 | -0.0963 | 0.21 | 0.429 | 0.279
CCOC(=O)C[C@H]1[C@H](OC(=O)c2ccc(-c3ccccc3)cc2)[C@@H](NC(=O)c2ccc3ccccc3c2)c2cc(OCCCO)ccc2N1C(=O)c1ccc2ccccc2n1 | 0.558 | 0.921 | -0.152 | 0.735 | 0.458 | -0.141 | 0.329 | 0.367 | 0.209 | -0.704 (inactive) | 0.0577 | 0.866 (inactive) | -0.0546 (inactive) | -0.593 (inactive) | -0.611 (inactive) | 1.02 | 0.106 | 0.138 | 0.527 | 0.539
NC(=O)N1C(=O)C2C(C1=O)C1C=C(c3ccc(CO)cc3)C2C(C2CC2)N1Cc1sc2ccccc2c1Cl (stereo not given) | 2.42 | 1.13 | -0.159 | 0.985 | 0.855 | 1.62 | 1.46 | 1.16 | 1.12 | -2.36 (inactive) | 0.323 | -3.73 (inactive) | 0.447 (inactive) | 4.42 (inactive) | -1.63 (inactive) | 1.43 | -0.0313 | 1.19 | 0.83 | 1.38
